# From PubChem
# Rab9 promoter act: qHTS Assay for Rab9 Promoter Activators. Huh7 Rab9 promoter-luciferase reporter, luminescence, 24 h. Potency, µM (top dose mostly 9.22 µM), for inactives: top-dose activation, negative = inhibition, most hits filed as activators. 2.8% of 320,000 active. AID 485297, 2010; note: % of control where 0% means no effect; nearly all actives have a fitted effect of over 60% in size
#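 Huh7 cells stably carrying Rab9 promoter–luciferase reporter, plated 1500 cells/well, compound added after 2 h and incubated 24 h at 37 °C; luciferase luminescence then read after 10 min with detection reagent.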
# NPC1 prom act: qHTS Assay for NPC1 Promoter Activators | Huh7 NPC1 promoter luciferase reporter, 24 h | Potency, µM (titrated, usually from 9.22 µM), for inactives: at the highest dose activation, most hits filed as activators | 2.4% of 320,000 active | AID 485313, 2010; note: % of control where 0% means no effect; nearly all actives have a fitted effect of over 60% in size
#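 Huh7 cells stably carrying NPC1 promoter–luciferase, plated in Opti-MEM with 10% FBS for 2 h, were exposed to compound in DMSO for 24 h at 37 °C; luciferase reagent was added for 10 min and luminescence read.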
# SMN2 splice enh: qHTS Assay for Enhancers of SMN2 Splice Variant Expression; 2.8% of 210,000 active; HEK293 SMN2-luciferase splicing reporter, luminescence, 30-36 h; AID 1458, 2008; Potency, µM (series often up to 46.1 µM), without a hit: at the top dose activity change, positive = activation, hits mostly activators; note: % of control where 0% means no effect; nearly all actives have a fitted effect of over 55% in size
#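 HEK293 cells carry an SMN2 […]–luciferase reporter in which exon 7 inclusion puts luciferase in frame. Cells were plated 10-12 h before compound addition, then incubated 30-36 h at 37C. ONE-Glo luminescence was read; sodium butyrate at 4.5 mM final served as control.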
# ELG1 genotoxic: qHTS screen for small molecules that induce genotoxicity in human embryonic kidney (HEK293T) cells expressing luciferase-tagged ELG1. HEK293T ELG1-luciferase reporter, luminescence, 16 h. AID 504466, 2011. Potency, µM (top dose mostly 46 µM), for the others: at the highest dose activity change, positive = activation, actives largely listed as activators. 1.3% of 330,000 active; note: % of control where 0% means no effect; nearly all actives have a fitted effect of over 60% in size
#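 Quantitative HTS format in 1536-well plates. HEK293T ELG1-luciferase reporter cells receive test compound and are incubated 16 hr at 37 °C, 5% CO2; ONE-Glo added, 30 min room temperature, then luminescence read.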
# FLuc counter: qHTS profiling assay for firefly luciferase inhibitor/activator using purifed enzyme and Km concentrations of substrates (counterscreen for miR-21 project); Luciferin 4-monooxygenase (Photinus pyralis), P08659; purified FLuc, Km substrates, luminescence inhibition; Potency, µM (highest dose often 57.5 µM), without a hit: at the highest dose activity change, negative = inhibition, actives largely listed as inhibitors; 6.9% of 360,000 active; AID 588342, 2011;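 note: plate controls were vehicle for no effect and reference inhibitor for full effect; nearly all actives have a fitted effect of over 55% in size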
# Target sequence (P08659 whole entry, looked up): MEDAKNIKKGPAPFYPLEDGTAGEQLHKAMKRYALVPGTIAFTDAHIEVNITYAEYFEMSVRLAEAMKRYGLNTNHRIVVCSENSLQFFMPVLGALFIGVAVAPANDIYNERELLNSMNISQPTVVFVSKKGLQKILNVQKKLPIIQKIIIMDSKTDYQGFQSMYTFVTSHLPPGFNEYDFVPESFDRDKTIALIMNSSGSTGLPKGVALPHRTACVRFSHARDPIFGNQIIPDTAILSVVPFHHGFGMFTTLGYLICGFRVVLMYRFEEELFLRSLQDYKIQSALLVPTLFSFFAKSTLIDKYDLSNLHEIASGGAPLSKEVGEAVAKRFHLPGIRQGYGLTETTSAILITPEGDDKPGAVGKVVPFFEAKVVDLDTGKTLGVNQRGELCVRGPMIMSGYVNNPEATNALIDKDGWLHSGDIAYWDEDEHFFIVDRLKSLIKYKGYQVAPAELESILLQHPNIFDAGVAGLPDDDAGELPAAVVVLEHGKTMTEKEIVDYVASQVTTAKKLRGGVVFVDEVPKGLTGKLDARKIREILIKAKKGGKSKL
#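 Purified P. pyralis luciferase (10nM final) with 10uM D-luciferin and 10uM ATP (Km levels) in 50mM Tris acetate pH 7.5, 10mM Mg acetate, 0.01% Tween-20, 0.05% BSA; qHTS 6-point titration, ~60 µM downward; luminescence read.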
# * hit, by the source's call; ? = inconclusive; · = no result given; [ ] = another dose, or the depositor's remark. Rows were chosen to be rich in hits. Some 7.4% of all compounds tested hit in one or more screens of this group. Calls come from the whole dose curve; as a rule, active = well fitted curve in the direction sought with a large enough effect; inconclusive = small, poorly fitted or top-dose-only effect, or another doubt; inactive = no such curve, though single readings can be large; an effect the other way counts as inactive or inconclusive. Potency is the fitted concentration of half-maximal effect.
SMILES,Rab9 promoter act,NPC1 prom act,SMN2 splice enh,ELG1 genotoxic,FLuc counter
Cc1ccc(CNC(=O)c2cccc(N3CCCS3(=O)=O)c2)cc1,·,·,·,·,3.6%
CC(=O)Nc1ccc(/C(C)=N/NC(=O)c2ccc(CN3CCOCC3)cc2)cc1,-5.2%,-3.1%,-42.6%,1.0%,-0.2%
Cc1ccc(NC(=O)Cn2cc3c(n2)CCC(C)C3)cc1C (stereo unspecified),·,·,8.7%,·,0.0%
CCOc1ccc(C2=CC(c3cccc(Br)c3)n3c(nc4ccccc43)N2)cc1Cl (stereo unspecified),·,·,·,·,13.5µM*
Cc1ccc(OCC(=O)Nc2cccc(-c3nc4ccccc4o3)c2C)cc1C,·,·,0.1%,·,-0.6%
COc1ccc(C(=O)NCc2ccc(-c3nc4ccccc4s3)cc2)cc1OC,?,15.5%,-20.8%,16.4µM*,1.35µM*
Cc1cc(C)c(O)c(-c2cc(C(=O)Nc3ccc(S(=O)(=O)N4CCOCC4)cc3)[nH]n2)c1,-6.8%,-3.6%,-24.0%,-42.7%,-7.4%
CN(Cc1cn(-c2ccccc2)nc1-c1ccc(Cl)cc1)C(=O)CCC(=O)O,-10.8%,6.7%,5.7%,4.0%,10.7µM*
Cc1ccccc1C(=O)Nc1ccc(NC(=O)c2cccs2)cc1,·,·,3.55µM*,·,?
CCOc1ccccc1-c1n[nH]c(=S)o1,-3.8%,-1.8%,-1.7%,-1.8%,-17.9%
CCCc1cc(=O)[nH]c(SCC(=O)Nc2sc3c(c2C(N)=O)CCCC3)n1,·,·,·,-0.3%,·
COC(=O)c1sccc1NC(=O)Nc1cc(C)ccc1C,-0.6%,2.9%,-0.2%,-0.3%,-2.3%
Cc1ccc(NC(=O)c2cccc(N3CCCS3(=O)=O)c2)cc1C,·,·,·,·,19µM*
CN(CCc1ccc(Cl)c(Cl)c1)CCN1CCCCCC1,·,·,4.5%,·,·
c1ccc2oc(SCc3cn4ccccc4n3)nc2c1,1.12µM*,1.41µM*,14.1µM*,4.61µM*,9.53µM*
CCC1CCc2sc(C(=O)NNC(=O)c3ccncc3)cc2C1 (stereo unspecified),-4.1%,1.0%,·,-0.5%,16.9µM*
COc1ccc(CCNC(=O)CSCc2nc(-c3ccc(OC)c(OC)c3)oc2C)cc1OC,·,·,-9.4%,·,-6.4%
O=C(O)COn1c(-c2ccccc2)nc2ccc(Cl)cc21,25.7%,9.7%,?,?,4.78µM*
O=C(/C=C/c1ccco1)Nc1nc(-c2ccccc2)cs1,2.51µM*,2.82µM*,11.2µM*,13.5%,4.78µM*
CCOC(=O)c1cc2c(=O)c3ccccc3oc2nc1C,?,22.2%,·,9.2µM*,6.01µM*
Cc1cc(C)c(S(=O)(=O)Nc2cc(Cl)c3oc4c(c3c2)C(=O)CCC4)cc1C,·,·,2.6%,·,-7.4%
O=C(O)CCCc1nc(-c2ccc(Cl)cc2)no1,21.2%,0.0%,2.8%,1.1%,?
CCOC(=O)C1=C(C)N=C2SC=C(C)N2C1c1ccc(OC)cc1 (stereo unspecified),-8.0%,-11.2%,0.3%,-4.1%,3.7%
Cc1ccc(NC(=O)C2C3C=CC4(O3)C2C(=O)N(CCCN2CCCCC2)C4C(=O)NC2CCCCC2)cc1C (stereo unspecified),-15.0%,-16.0%,·,-0.1%,0.7%
Fc1ccc(CNc2ncnc3c2cnn3-c2ccccc2)cc1,·,·,-17.1%,·,?
SMILES,Rab9 promoter act,NPC1 prom act,SMN2 splice enh,ELG1 genotoxic,FLuc counter
NCS(=O)(=O)O,·,·,-4.5%[9.22 µM],·,·
Cc1ccc(NC(=O)Cn2c(C)cc(C)c(C#N)c2=O)c(Cl)c1,-0.1%,-2.2%,1.5%,-0.8%,-0.4%
CCOc1cc(-c2cc(-c3ccccc3)nc(N)c2C#N)ccc1O,-2.6%,-0.9%,?,?,-18.3%
O=C1CCN(Cc2ccccc2)CCN1CCSc1ccccc1,4.47µM*,?,·,?,13.5µM*
COc1cccc(NC(=O)c2ccc(NC(=O)C(C)C)cc2)c1,?,?,·,?,10.7µM*
COCCN1Cc2cccc(C(=O)Nc3ccc(C)c(C)c3)c2C1=O,15.5%,-1.4%,-1.1%,10.3%,7.57µM*
Nc1cc(N)nc(SCC(=O)Nc2ccc3c(c2)OCO3)n1,10.8%,-1.2%,·,-2.4%,-0.5%
CSc1cccc(NC(=O)Nc2ccccc2)c1,29.5%,28.6%,?,?,13.5µM*
COc1cc(/C=N/Nc2nn3cnnc3c3ccccc23)ccc1O,7.8%,13.6%,10.0%,0.8%,2.69µM*
Cc1ccc(S(=O)(=O)N2CCN(c3ccccc3)CC2)cc1C(=O)NC1CCCCC1,-2.9%,-2.5%,·,0.0%,2.0%
c1ccc2nc(-c3ccc(N4CCOCC4)cc3)ccc2c1,0.1µM*,0.251µM*,?,?,0.269µM*
Cn1/c(=N/N=C/c2ccc(N3CCOCC3)cc2)sc2ccccc21,29.6%,?,26.3%,12.6%,3.01µM*
O=C(NC1(C(F)(F)F)C(=O)Nc2c1c(=O)[nH]c(=O)n2-c1ccc(Cl)cc1)c1ccccc1F (stereo unspecified),·,·,·,·,5.4%
COc1ccc(NC(=O)CSc2nnc(NC(=O)Nc3ccccc3)s2)c(OC)c1,·,·,·,·,-4.4%
c1coc(CSc2ncnc3c2oc2ccccc23)c1,26.8%,7.6%,·,?,19µM*
c1ccc(-c2noc(CC3CCCCC3)n2)nc1,1.12µM*,3.55µM*,·,?,9.53µM*
Cc1ccc(C(=O)Oc2oc(-c3ccco3)nc2C=Nc2ccc(Cl)cc2)cc1,3.16µM*,1.78µM*,14.1µM*,?,4.78µM*
CCCc1ccc(-c2ccc(C(=O)Oc3ccc(OCC)cc3)cc2)nc1,·,·,4.2%,·,-18.6%
CCN1C(=O)c2cccc3c(S(=O)(=O)NCCc4c[nH]c5ccccc45)ccc1c23,0.7%,-2.3%,-3.6%,-0.1%,0.7%
O=C(COC(=O)/C=C/c1ccc(OC(F)F)cc1)Nc1cccc(S(=O)(=O)N2CCCC2)c1,-6.7%,0.3%,·,9.1%,19µM*
COc1ccc(-c2nn(-c3ccccc3)cc2C(=O)N(C)CC(=O)Nc2cccc(F)c2)cc1,-2.9%,-3.8%,·,-2.6%,2.8%
CC(=O)Oc1ccc2c(c1)CCC1C2CC[C@@]2(C)C1CC(OC(C)=O)C2OC(C)=O (stereo partly specified),·,·,-12.1%,·,·
CCOc1ccc2nc(NC(=O)C3CSC4(C)CCC(=O)N34)sc2c1 (stereo unspecified),19.5%,1.1%,·,1.2%,21.3µM*
S=C(c1ccc(-c2ccccc2Cl)o1)N1CCCCC1,3.55µM*,2.82µM*,12.6µM*,?,5.36µM*
O=C(Nc1nc2c(Cl)cccc2s1)c1ccc([N+](=O)[O-])o1,9.3%,-1.9%,·,-12.1%,?
SMILES,Rab9 promoter act,NPC1 prom act,SMN2 splice enh,ELG1 genotoxic,FLuc counter
COc1ccc(/C(N)=N/OC(=O)c2ccc([N+](=O)[O-])c(C)c2)cc1OC,-2.2%,-2.9%,-9.6%,-4.5%,?
CCc1nnc(NS(=O)(=O)c2ccc(NC(=O)/C=C/C(=O)O)cc2)s1,-0.9%,-3.9%,·,-2.0%,-12.6%
C[C@H](NC(=O)c1ccco1)C(=O)NCCc1ccc(S(N)(=O)=O)cc1,-1.2%,-5.5%,·,1.3%,-2.0%
CN(Cc1cn(-c2ccccc2)nc1-c1ccc(F)cc1)C(=O)CCC(=O)O,-2.8%,-2.2%,14.3%,4.0%,12µM*
CCCC[C@@H]1CNC(=S)N1CCCC,-2.7%,-2.9%,·,-0.5%,2.8%
CN1CCN(c2ccc(Cl)cc2NC(=O)/C=C/c2ccc(F)cc2)CC1,-6.5%,2.5%,-41.8%,-1.4%,-2.0%
